G9a inh: qHTS Assay for Inhibitors of Histone Lysine Methyltransferase G9a. Histone-lysine N-methyltransferase EHMT2 (Homo sapiens), Q96KQ7. G9a H3K9 monomethylation, AlphaScreen, 2 h. Potency, µM (highest dose often 102 µM), inactives show at the highest dose activity, negative = inhibition, most hits filed as inhibitors. actives 8.8% (n = 350,000); note: % is set by controls: 0 for no effect and ±100 for the full control effect; nearly all actives have a fitted effect of over 75% in size
Target sequence (Q96KQ7 913-1193 limits assumed): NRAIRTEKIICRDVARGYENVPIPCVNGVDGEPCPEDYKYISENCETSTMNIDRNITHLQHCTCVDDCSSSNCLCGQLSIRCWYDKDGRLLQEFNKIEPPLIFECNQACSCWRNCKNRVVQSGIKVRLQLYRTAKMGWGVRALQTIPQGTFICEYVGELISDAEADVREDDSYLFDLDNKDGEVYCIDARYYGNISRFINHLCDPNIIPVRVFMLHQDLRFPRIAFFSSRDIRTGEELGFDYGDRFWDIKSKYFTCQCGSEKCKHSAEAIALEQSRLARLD
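Chemiluminescent proximity detection of H3K9 monomethylation, read after 10 min bead incubation in the dark. Reaction: 20 nM G9a, 500 nM biotin-H3K9 peptide, 20 uM SAM cofactor, 2 h, room temperature, following 15 min enzyme-compound preincubation.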
BAZ2B block: qHTS Assay for Inhibitors of BAZ2B | Bromodomain adjacent to zinc finger domain protein 2B (Homo sapiens), Q9UIF8 | AlphaScreen BAZ2B-H3K14Ac peptide displacement | Potency, µM (titrated, usually from 114 µM), for inactives: at the top dose activity change, negative = inhibition, usual class: inhibitors | actives 4.4% (n = 360,000) | AID 504333, 2011; note: % is set by controls: 0 for no effect and ±100 for the full control effect; nearly all actives have a fitted effect of over 60% in size
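BAZ2B (50 nM) with biotin-H3(5-23)K14Ac peptide (50 nM) in PBS pH 7.4, 0.01% Tween-20, preformed 30 min, then compound 30 min at room temperature; top concentration 110uM. AlphaScreen streptavidin donor/nickel chelate acceptor beads (10 ug/mL final), 20 min dark, signal read.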
HP1b chromo inh: HTS for Inhibitors of HP1-beta Chromodomain Interactions with Methylated Histone Tails. Potency, µM (top dose mostly 114 µM), without a hit: at the highest dose activity change, negative = inhibition, most hits filed as inhibitors. Chromobox protein homolog 1 (Homo sapiens), P83916. actives 0.56% (n = 390,000). AlphaScreen HP1-beta / biotin-H3K9me3 peptide binding. AID 540317, 2011; note: nearly all actives have a fitted effect of over 70% in size
Target sequence (P83916 whole entry, looked up): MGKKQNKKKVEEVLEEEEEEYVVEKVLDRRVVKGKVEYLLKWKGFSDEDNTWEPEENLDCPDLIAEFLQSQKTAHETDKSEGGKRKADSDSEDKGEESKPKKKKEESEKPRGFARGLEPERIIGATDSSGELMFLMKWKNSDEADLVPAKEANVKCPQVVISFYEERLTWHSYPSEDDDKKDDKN
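HP1-beta protein (50 nM final) preincubated 30 min at room temperature with biotinylated H3(1-18)K9me3 peptide (50 nM) in PBS pH 7.4, 0.01% Tween-20, then compound added for 30 min. AlphaScreen streptavidin donor/nickel chelate acceptor beads (10 ug/mL final), 30 min dark, luminescence read.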
PLK1 PBD block: qHTS for Inhibitors of PLK1-PDB (polo-like kinase 1 - polo-box domain): Primary Screen; actives 2.8% (n = 360,000); Potency, µM, for inactives: max response, negative = inhibition, actives largely listed as inhibitors; Plk1 PBD binding of FITC phosphopeptide, fluorescence polarization; note: series mostly up to about 57 µM; % is set by controls: 0 for no effect and ±100 for the full control effect; nearly all actives have a fitted effect of over 65% in size
VDR inh: Inhibitors of the vitamin D receptor (VDR): qHTS | Vitamin D3 receptor (Homo sapiens), P11473 | VDR-SRC2-3 peptide fluorescence polarization, 2 h | Potency, µM, inactives show max response, negative = inhibition, most hits filed as inhibitors | actives 0.93% (n = 400,000) | AID 504847, 2011; note: % is set by controls: 0 for no effect and ±100 for the full control effect
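Fluorescence polarization assay of small-molecule disruption of VDR binding to coregulator peptide SRC2-3. Compounds and controls pin-transferred, then read after 2 h incubation at ambient room temperature.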
JMJD2A Tudor: qHTS Assay for Inhibitors of JMJD2A-Tudor Domain; AlphaScreen JMJD2A-Tudor / H3K4me3 peptide binding; Potency, µM (doses to about 114 µM), inactives show at the top dose activity change, negative = inhibition, actives largely listed as inhibitors; AID 504339, 2011; Lysine-specific demethylase 4A (Homo sapiens), O75164; actives 4.4% (n = 390,000); note: % is set by controls: 0 for no effect and ±100 for the full control effect; nearly all actives have a fitted effect of over 50% in size
An asterisk follows results filed as active; [ ] = dose if it differs, or a comment. Sampled rows, rich in hits. Any-hit rate of the full collection: about 11%. Calls come from the whole dose curve; as a rule, active = well fitted curve in the direction sought with a large enough effect; inconclusive = small, poorly fitted or top-dose-only effect, or another doubt; inactive = no such curve, though single readings can be large; an effect the other way counts as inactive or inconclusive. Potency is the fitted concentration of half-maximal effect.

What do the screens show for `S=C(NNC(=S)Nc1ccccc1)Nc1ccccc1`?
G9a inh: 0.35µM*; BAZ2B block: -35%; HP1b chromo inh: inconclusive; PLK1 PBD block: inconclusive; VDR inh: 71µM*; JMJD2A Tudor: -33%

How did N#CC(C#N)=C1C=CC=CN1/C(=C\c1ccco1)C(=O)c1ccc(Cl)cc1 do in these assays?
G9a inh: inconclusive; BAZ2B block: inconclusive; HP1b chromo inh: 2%; PLK1 PBD block: 12µM*; VDR inh: 8.9µM*; JMJD2A Tudor: inconclusive

Results for Cc1cccc(OCC(=O)Nc2ncn[nH]2)c1C ?
G9a inh: -48%[59 µM]; BAZ2B block: 50µM*; HP1b chromo inh: 32%; PLK1 PBD block: -11%; VDR inh: 4%; JMJD2A Tudor: -26%

How did CCOc1cccc(C(=O)Nc2ccc(N3CCN(S(C)(=O)=O)CC3)cc2)c1 do in these assays?
G9a inh: 4%; BAZ2B block: -2%; HP1b chromo inh: 31%; PLK1 PBD block: -3%; VDR inh: -5%; JMJD2A Tudor: -26%

Results for COc1ccc2[nH]c(-c3ccc(C)cc3)cc(=O)c2c1 ?
G9a inh: 79µM*; BAZ2B block: 7%; HP1b chromo inh: 39%; PLK1 PBD block: 2%; VDR inh: 5%; JMJD2A Tudor: -15%

Results for Cc1ccccc1CNC(=O)c1ccc(Cn2c(SCc3cccc(F)c3)nc3cccnc32)cc1 ?
G9a inh: -7%[59 µM]; BAZ2B block: -21%; HP1b chromo inh: 41%; VDR inh: 11%; JMJD2A Tudor: -13%

What do the screens show for `CCOC(=O)C1=CN(Cc2ccco2)S(=O)(=O)N(CC)C1c1ccc(C(F)(F)F)cc1` (stereo not drawn)?
HP1b chromo inh: 31%; PLK1 PBD block: -26%; VDR inh: inconclusive; JMJD2A Tudor: -26%

What do the screens show for `COc1ccccc1N1CCN(C/C(C)=C/c2ccccc2)CC1`?
G9a inh: -1%[12.7 µM]; BAZ2B block: 56µM*; HP1b chromo inh: 18%; PLK1 PBD block: -1%; VDR inh: -6%; JMJD2A Tudor: -28%

Results for COc1cc(-c2nc3nc(C)cc(C)n3c2Nc2ccc(Cl)cc2)ccc1O ?
G9a inh: -45%[59 µM]; BAZ2B block: -24%; HP1b chromo inh: 0%; VDR inh: -7%; JMJD2A Tudor: -25%

Results for COc1ccc2nc3cc(Cl)ccc3c(NCCCN3CCN(CCCNc4c5ccc(Cl)cc5nc5ccc(OC)cc45)CC3)c2c1 ?
VDR inh: 44%

How did COc1ccc(-c2nc3cnc(N4CCNCC4)nc3n(C3CC3)c2=O)cc1 do in these assays?
G9a inh: -7%[12.7 µM]; VDR inh: -1%

What do the screens show for `COc1ccc2nc3cc(Cl)ccc3c(Nc3ccc(O)c(CN4CCN(C)CC4)c3)c2c1`?
HP1b chromo inh: 16µM*; PLK1 PBD block: -3%; VDR inh: inconclusive; JMJD2A Tudor: 32µM*

What do the screens show for `COCCNC(=O)Cn1c(-c2cccs2)cc2cc(Cl)ccc21`?
G9a inh: -19%[59 µM]; BAZ2B block: -12%; HP1b chromo inh: 24%; VDR inh: 10%; JMJD2A Tudor: -11%

Assay outcomes as filed in PubChem.
